# Compound activity from PubChem BioAssay.
# VDR inhibitor – blocks the human vitamin D receptor; P11473; VDR-SRC2-3 peptide fluorescence polarization, 2 h; Potency, µM, for the others: max response, negative = inhibition, usual class: inhibitors; 400,000 compounds, 0.93% hits; AID 504847; also: potency is read from the fitted curve at half-maximal effect; % is scaled to controls: 0 for no effect and ±100 for the full control effect
#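 VDR–SRC2-3 interaction, FP format. Cmpds 23 nl via pintool, brief spin, 2 h ambient incubation.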
# G9a block – G9a (human) methyltransferase inhibition; 350,000 compounds, 8.8% hits; G9a H3K9 monomethylation, AlphaScreen, 2 h; Potency, µM (titrated, usually from 102 µM), inactives show at the highest dose activity, negative = inhibition, actives largely listed as inhibitors; Q96KQ7; also: potency is read from the fitted curve at half-maximal effect; % is scaled to controls: 0 for no effect and ±100 for the full control effect; nearly all actives have a fitted effect of over 75% in size
#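 AlphaScreen read-out: biotin-H3K9 peptide (500 nM) methylation by 20 nM enzyme with 20 uM SAM, 2 h at room temperature after 15 min compound preincubation; anti-monomethyl H3K9 antibody plus donor/acceptor beads, 10 min dark.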
# Glioma ERSR ind – induces the endoplasmic reticulum stress response in human glioma cells. 420,000 compounds, 0.02% hits. U87-MG GRP78 promoter luciferase reporter, 16 h. AID 602332. Potency, µM, inactives show at the highest dose activation, usual class: activators; also: potency is read from the fitted curve at half-maximal effect; series mostly up to about 76 µM; % of control where 0% means no effect; nearly all actives have a fitted effect of over 35% in size
#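 Stably transfected U87-MG human glioma cells carrying a GRP78-based luminescent sensor were seeded at 1000 cells/well, pin-dosed with compounds and incubated 16 h. Luciferase reagent was then added, and end-point luminescence was read after 10 min at room temperature.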
# Sfp PPTase inh – Sfp phosphopantetheinyl transferase inhibition. Q9F4F7. Biochemical Sfp PPTase activity, qHTS. Potency, µM, without a hit: largest response in the series, negative = inhibition, usual class: inhibitors. 310,000 compounds, 3.5% hits. AID 1490;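 also: the enzyme is Sfp with the accession as filed and its product quenches rhodamine fluorescence; potency is read from the fitted curve at half-maximal effect; 0% = enzyme reaction without inhibitor and -100% = no enzyme wells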
#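 Fluorescence-quenching assay with 15 nM Sfp, 5 uM rhodamine-CoA and 12.5 uM BHQ-2-labelled ybbR peptide in pH 7.6 Hepes/MgCl2 buffer. Enzyme was pre-incubated with compound for 15 min at room temperature. Rate was taken from the 30-min fluorescence change (525/598 nm).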
# ALOX12 inh – blocks human arachidonate 12S-lipoxygenase; P18054; purified 12hLO, xylenol orange hydroperoxide absorbance; Potency, µM (highest dose often 108 µM), without a hit: at the top dose activity change, negative = inhibition, actives largely listed as inhibitors; 580,000 compounds, 1.1% hits; also: potency is read from the fitted curve at half-maximal effect; % is scaled to controls: 0 for no effect and ±100 for the full control effect
# Target sequence (P18054 whole entry, looked up): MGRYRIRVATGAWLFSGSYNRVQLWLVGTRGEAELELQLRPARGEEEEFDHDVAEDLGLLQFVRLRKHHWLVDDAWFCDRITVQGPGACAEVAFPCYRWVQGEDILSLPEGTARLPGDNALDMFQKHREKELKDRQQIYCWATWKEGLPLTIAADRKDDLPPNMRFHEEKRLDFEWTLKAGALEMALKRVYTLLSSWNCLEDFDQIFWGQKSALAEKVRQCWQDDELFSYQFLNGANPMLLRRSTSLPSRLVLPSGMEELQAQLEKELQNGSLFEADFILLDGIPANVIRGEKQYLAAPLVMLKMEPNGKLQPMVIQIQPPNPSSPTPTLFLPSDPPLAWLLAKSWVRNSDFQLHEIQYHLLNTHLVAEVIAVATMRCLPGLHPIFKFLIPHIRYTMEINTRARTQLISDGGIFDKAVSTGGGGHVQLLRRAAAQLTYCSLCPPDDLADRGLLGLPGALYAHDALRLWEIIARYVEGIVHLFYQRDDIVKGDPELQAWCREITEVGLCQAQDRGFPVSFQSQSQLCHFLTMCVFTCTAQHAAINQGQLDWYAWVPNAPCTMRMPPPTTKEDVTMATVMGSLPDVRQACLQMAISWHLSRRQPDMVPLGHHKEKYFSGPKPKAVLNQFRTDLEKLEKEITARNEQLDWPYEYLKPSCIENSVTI
#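 Hydroperoxide product was detected by ferrous iron/xylenol orange as the 573 to 405 nm absorbance ratio. Arachidonic acid at 40 uM (final) was turned over for 30 min at room temperature by 150 nM human 12hLO, pH 7.0 Hepes buffer, after 15 min compound preincubation.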
# USP1 UbRho – blocks human USP1/UAF1 cleavage of Ub-Rhodamine; Potency, µM (series often up to 114 µM), inactives show at the highest dose activity change, negative = inhibition, hits mostly inhibitors; shares compounds with VDR inhibitor; Ub-Rhodamine cleavage, fluorescence kinetic read; AID 540327; 50 compounds, 50% hits
# VDR confirm – inhibits human vitamin D receptor, primary hit validation; VDR-coactivator inhibition assay, qHTS confirmation; Potency, µM, usual class: inhibitors; 840 compounds, 89% hits; shares compounds with VDR inhibitor; AID 602199; also: potency is read from the fitted curve at half-maximal effect
# VDR FP – VDR (human) coactivator binding inhibition, fluorescein polarization. shares compounds with VDR inhibitor. VDR-coactivator binding, fluorescein fluorescence polarization. Potency, µM (doses to about 57.1 µM), without a hit: at the highest dose activity change, negative = inhibition, actives largely listed as inhibitors. 840 compounds, 48% hits. AID 602200; also: potency is read from the fitted curve at half-maximal effect
# VDR bla reporter – confirmation of human vitamin D receptor inhibitors in reporter cells; shares compounds with VDR inhibitor; VDR beta-lactamase reporter cells, FRET ratio; cells co-treated with VDR agonist LG190178; Potency, µM (highest dose often 46.1 µM), for inactives: top-dose activity change, negative = inhibition, hits mostly inhibitors; 840 compounds, 23% hits; AID 602202; also: potency is read from the fitted curve at half-maximal effect; % is scaled to controls: 0 for no effect and ±100 for the full control effect
# VDR viability – cytotoxic in counter-screen for VDR inhibitors; Potency, µM (titrated, usually from 48.3 µM), without a hit: top-dose activity change, negative = cytotoxicity, actives largely listed as cytotoxic; 840 compounds, 18% hits; shares compounds with VDR inhibitor; cytotoxicity counter-screen, cell viability, qHTS; AID 602204;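 also: potency is read from the fitted curve at half-maximal effect; plate controls were DMSO for no effect and high-concentration cycloheximide for full effect; nearly all actives have a fitted effect of over 75% in size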
# * hit, by the source's call; ? = inconclusive; . = no result given; [ ] = remark or other dose. This excerpt belongs to a sample that is enriched for hits. Calls follow the shape of the dose curve; as a rule, active = well fitted curve in the direction sought with a large enough effect; inconclusive = small, poorly fitted or top-dose-only effect, or another doubt; inactive = no such curve, though single readings can be large; an effect the other way counts as inactive or inconclusive.
SMILES,VDR inhibitor,G9a block,Glioma ERSR ind,Sfp PPTase inh,ALOX12 inh,VDR confirm,VDR FP,VDR bla reporter,VDR viability,others
CC(NC(=O)c1ccc2c(c1)NC(=O)CO2)c1cccs1 (stereo not drawn),.,.,.,.,1%,.,.,.,.,
Clc1ccccc1-c1nnc2sc(-c3ccco3)nn12,5%,?,2%,-1%,-5%,.,.,.,.,
O=C(NCc1cccnc1)/C(=C\c1ccc(-c2cccc(Cl)c2)o1)S(=O)(=O)c1ccccc1,45µM*,-4%[59 µM],-13%,-23%,-9%,24*,?,6.5µM*,18µM*,
Cn1cnc(S(=O)(=O)N2CC[C@@H]3COCCN(Cc4ccccc4)[C@@H]3C2)c1,.,.,.,.,41%,.,.,.,.,
Cn1c(/C(C#N)=C/c2ccc(C(F)(F)F)cc2)nc2ccccc21,28µM*,28%[59 µM],.,.,-1%,14*,8.9µM*,18µM*,?,
CCN1C(=O)/C(=C/c2cnn(CC)c2C)SC1=S,-23%,-5%[59 µM],-1%,4%,-11%,.,.,.,.,
COC(=O)c1ccc(NC(=S)Nc2ccccc2)cc1,-6%,-50%[59 µM],-1%,3%,-17%,.,.,.,.,
CCn1c(CO)nnc1C1CC(NC(=O)c2cnc3sccn3c2=O)C1 (stereo not drawn),.,.,.,.,35%,.,.,.,.,
Cc1ccnc(NC(c2cc(C)ccc2O)c2ccc3cccnc3c2O)c1 (stereo not drawn),16µM*,10µM*,.,.,-1%,13*,11µM*,?,-29%,
COc1cccc(/C=C/c2nc(C#N)c(N(C)C)o2)c1,.,.,.,.,1%,.,.,.,.,
COc1cc(C(Nc2ccccn2)c2ccc3ccc(C)nc3c2O)cc(OC)c1O (stereo not drawn),18µM*,?,-15%,18µM*,.,7.5*,5µM*,?,?,
Cc1sc2ccccc2[n+]1CCCCI,.,.,-3%,.,.,.,.,.,.,
O=C(/C=C1\C(=O)Nc2ccccc21)/C=C1\C(=O)Nc2ccccc21,56µM*,7.1µM*,-10%,1.4µM*,8.9µM*,12*,?,?,?,
COc1ccccc1NC(c1cccnc1)c1ccc2cccnc2c1O (stereo not drawn),50µM*,1.4µM*,11%,20µM*,?,9.5*,?,-12%,-7%,
O=C(CCS(=O)(=O)c1nc(-c2ccc3c(c2)OCO3)cc(C(F)(F)F)n1)Nc1ccc(F)c(Cl)c1,8.9µM*,3%[59 µM],-10%,.,10%,7.1*,7.9µM*,23µM*,?,
Cc1nn(-c2ccccc2)c(C)c1/C=N/n1cnnc1,-14%,-37%,-3%,-1%,-11%,.,.,.,.,
O=C(NC(=S)Nc1ccccc1O)c1ccc(-c2ccc(Cl)cc2)o1,-11%,3%[2.33 µM],-12%,16%,?,.,.,.,.,
O=C(c1ccc2c(c1)nc1n2CCCC1)N1CCN(c2ccccc2)CC1,.,.,.,.,-3%,.,.,.,.,
CN(C)[C@H]1C(=O)C(C(=O)NCN2CCCC2)=C(O)[C@]2(O)C(=O)C3=C(O)c4c(O)cccc4[C@@](C)(O)[C@H]3C[C@@H]12,32µM*,7.9µM*,-5%,3%,.,.,.,.,.,USP1 UbRho=?
Cc1ccc(F)cc1NC(=O)CC(C)(C(=O)O)c1ccccc1 (stereo not drawn),.,.,.,.,2%,.,.,.,.,
O=C(O)CCNc1ccc(NCCC(=O)O)c2c1C(=O)c1ccccc1C2=O,7.1µM*,13µM*,-10%,-13%,20%,7.5*,28%,1%,?,
CN(C)c1ccc(-c2nc(NCc3cccnc3)c3ccccc3n2)cc1,?,.,-3%,?,?,.,.,.,.,
CCOC(=O)c1sc(NC(=O)c2ccncc2)c(C#N)c1C,45µM*,7.9µM*,3%,?,?,3.8*,?,5%,?,
COc1cc2c(cc1OC)C(C)N(CC(=O)Nc1ccc(C)cc1)CC2 (stereo not drawn),.,.,.,.,4%,.,.,.,.,
O=C(c1cccs1)N1CCN(Cc2ccccc2)CC1,-5%,-2%[59 µM],0%,28%,-4%,.,.,.,.,
SMILES,VDR inhibitor,G9a block,Glioma ERSR ind,Sfp PPTase inh,ALOX12 inh,VDR confirm,VDR FP,VDR bla reporter,VDR viability,others
Cc1ccc(NC(=O)CCCc2cccs2)c(Br)c1,.,.,.,.,17%,.,.,.,.,
COc1ccc(NC(=S)NCCCc2ccccc2)cc1,-9%,13%[59 µM],13%,11%,?,.,.,.,.,
CC(=O)Nc1sc(N/N=C\c2ccccc2)nc1-c1cccs1,32µM*,11µM*,1%,50µM*,-26%,3.4*,?,-2%,-10%,
COc1ccc(/C=C/C(=O)c2ccccn2)cc1,40µM*,40µM*,2%,28µM*,?,34*,?,34%,-14%,
COc1ccc(C(Nc2cc(C)ccn2)c2ccc3ccc(C)nc3c2O)cc1 (stereo not drawn),?,4µM*,-3%,6%,?,6.3*,3.5µM*,2%,8%,
O=C(Nc1ccc(-n2cccc2)cc1)C1=COC2=NC(=O)N(Cc3ccccc3)CCN12,.,.,.,.,3%,.,.,.,.,
Cc1[nH]n(-c2ncc(-c3ccccc3)s2)c(=O)c1C(c1ccc(Br)cc1)C(C#N)C#N (stereo not drawn),35µM*,?,-2%,56µM*,25µM*,7.5*,?,?,-18%,
O=C1CSc2ccc(S(=O)(=O)N3CCN(c4ccccc4)CC3)cc2N1,-5%,15%[0.0925 µM],-2%,4%,7%,.,.,.,.,
Cc1ccc(NC(=O)c2nc(S(=O)(=O)Cc3ccccc3F)ncc2Cl)cc1C,.,.,-1%,.,.,3.2*,3.2µM*,9.2µM*,15µM*,
CCOc1ccc(Nc2cc(C)c3ccccc3n2)cc1,9%,?,10%,-1%,?,.,.,.,.,
COc1cc2cc(/C=C/C(=O)c3ccco3)c(Cl)nc2cc1OC,?,?,-3%,?,14%,.,.,.,.,
COc1ccc(C(=O)/C=C/C(=O)N(CC(=O)NC2CCCCC2)Cc2ccc(F)cc2)c(O)c1,79µM*,.,-3%,8.9µM*,?,11*,4.5µM*,13µM*,9.2µM*,
O=C(Cc1c(F)cccc1Cl)Nc1cc(S(=O)(=O)N2CCCCC2)ccc1N1CCOCC1,22%,-4%[12.7 µM],-1%,7%,0%,.,.,.,.,
CCc1ccc(C(=O)Nc2ccc3nc(C)ccc3c2)cc1,-1%,-4%,0%,-5%,41%,.,.,.,.,
